KKLEB tox: CF airway cell cytotoxicity counter-screen | KKLEB CF airway cells viability, ATPlite luminescence, overnight; stronger effect = lower value; cells stimulated with P. aeruginosa culture filtrate | activity change (cytotoxicity), % at 5 µM | 360,000 tested, 0.36% active | AID 602141;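 active = corrected activity change at or below -50% at 5 µM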
CF NFkB inh: cystic fibrosis NF-kB activation inhibition | KKLEB NF-kB-GFP reporter, PAF-induced, GFP fluorescence overnight | inhibition, % at 5 µM | 360,000 tested, 0.86% active | AID 588850;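 active = at least 50% inhibition at 5 µM, scaled per plate between neutral and stimulator controls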;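 note: PAF is a Pseudomonas aeruginosa culture filtrate used as stimulus; plate controls were PAF-stimulated DMSO wells for no effect and unstimulated DMSO wells for full effect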
TWEAK Fn14 block: blocks TWEAK-Fn14 interaction in a reporter cell assay; TWEAK-stimulated Fn14 reporter cells, luciferase luminescence, 8 h; inhibition, % at 10 µM; 360,000 tested, 2% active; AID 1159606; in the data active = inhibition above about 50%
Peg3 promoter: inhibitors of Peg3 promoter | 360,000 tested, 1.7% active | HeLa PEG-Prom luciferase reporter, luminescence, overnight | inhibition, % at 20 µM;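 active = inhibition of at least 50% at 20 µM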
TROY NFkB inh: blocks TROY-dependent signaling in reporter cells | AID 1347056 | inhibition, % at 10 µM | Q293 LMP1-TROYcd NF-kB luciferase reporter, 4 h | 360,000 tested, 0.98% active;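 active = compounds whose plate-normalised and pattern-corrected inhibition of the luciferase reporter signal at the single screening dose is 50% or more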
HIF-2a block: blocks HIF-2a reporter activity. 786-0 RCC cells HIF-2a reporter, luciferase luminescence, overnight. inhibition, % at 18.8 µM. 360,000 tested, 0.72% active. AID 624352;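 active = inhibition of the luminescence signal of 40% or more relative to plate controls, in a single-dose primary screen at 18.75 µM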
Mdm2-MdmX confirm: confirmation of inhibitors of human Mdm2/MdmX interaction, set 2; AID 504601; inhibition, % at 8 µM; SaOS-2 split-luciferase Mdm2/MdmX complementation, luminescence; 740 tested, 99% active; shares compounds with HIF-2a block;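 active = mean inhibition of the luminescence signal across two replicates at or above 26 percent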
Target sequence (O15151 whole entry, looked up): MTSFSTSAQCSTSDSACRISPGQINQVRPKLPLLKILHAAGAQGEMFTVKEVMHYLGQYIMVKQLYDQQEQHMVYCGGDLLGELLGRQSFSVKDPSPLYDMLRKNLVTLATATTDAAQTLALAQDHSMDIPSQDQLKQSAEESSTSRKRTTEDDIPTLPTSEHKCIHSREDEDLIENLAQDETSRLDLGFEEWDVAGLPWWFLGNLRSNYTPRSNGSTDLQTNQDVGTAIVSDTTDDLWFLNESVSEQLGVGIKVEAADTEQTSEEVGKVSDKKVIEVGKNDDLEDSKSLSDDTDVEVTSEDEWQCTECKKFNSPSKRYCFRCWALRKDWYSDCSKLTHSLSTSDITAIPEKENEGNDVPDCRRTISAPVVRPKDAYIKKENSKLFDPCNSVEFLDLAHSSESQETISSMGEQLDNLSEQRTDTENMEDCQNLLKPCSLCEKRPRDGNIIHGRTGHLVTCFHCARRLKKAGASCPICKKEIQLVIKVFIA
Target sequence (Q00987 whole entry, looked up): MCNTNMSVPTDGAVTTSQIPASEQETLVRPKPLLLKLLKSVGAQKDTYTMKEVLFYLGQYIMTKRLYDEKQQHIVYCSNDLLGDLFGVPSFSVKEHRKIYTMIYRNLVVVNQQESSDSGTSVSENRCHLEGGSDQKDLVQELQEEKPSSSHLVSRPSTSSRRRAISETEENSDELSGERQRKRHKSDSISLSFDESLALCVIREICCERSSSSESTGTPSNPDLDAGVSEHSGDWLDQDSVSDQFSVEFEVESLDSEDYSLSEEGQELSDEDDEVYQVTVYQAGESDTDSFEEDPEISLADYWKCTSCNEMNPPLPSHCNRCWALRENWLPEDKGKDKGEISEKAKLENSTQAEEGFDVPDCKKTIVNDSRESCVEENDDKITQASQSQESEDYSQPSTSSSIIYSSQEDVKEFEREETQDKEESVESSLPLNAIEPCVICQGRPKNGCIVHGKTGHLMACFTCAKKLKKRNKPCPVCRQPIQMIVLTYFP
HIF-2a conf: HIF-2a inhibition, single concentration confirmation; shares compounds with HIF-2a block; 786-0 RCC cells, HIF-2a luciferase reporter luminescence, overnight; inhibition, % at 18.8 µM; 1,800 tested, 56% active; AID 651580;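 active = mean inhibition across four replicates of at least 40 percent at the single tested concentration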
HIF-1a counter: HIF-1a inhibition counter-screen for HIF-2a hits; shares compounds with HIF-2a block; MiaPaCa-2 HIF-1a luciferase reporter, desferoxamine, overnight; inhibition, % at 18.8 µM; 1,800 tested, 72% active;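 active = mean inhibition of the reporter signal across four replicates at the single tested dose of 50% or more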
An asterisk follows results filed as active; · = no result shown. Sampled rows, rich in hits. Any-hit rate of the full collection: about 4%.

SMILES | KKLEB tox | CF NFkB inh | TWEAK Fn14 block | Peg3 promoter | TROY NFkB inh | HIF-2a block | HIF-2a conf | HIF-1a counter | others
CCOc1ccc(CNC(=O)C2CCN(c3nnc(C)c4c(C)n(-c5ccc(C)cc5)nc34)CC2)cc1 | -2.4 | -57.6 | -31.0 | 101.2* | 4.3 | 68.9* | 7.7 | 31.7
COCc1cc(C)nc(SCC(=O)Nc2ccccc2C)c1C#N | 3.7 | -2.9 | 13.6 | -0.5 | -6.2 | 3.1 | · | ·
O=C(C1CCOCC1)N1CCCC(N2CCN(c3cccc(C(F)(F)F)c3)CC2)C1 (configuration not stated) | 3.8 | -6.2 | 21.0 | -11.2 | -37.3 | -11.4 | · | ·
Cc1cc(C)c2c(N)c(C(=O)c3ccccc3Cl)sc2n1 | -7.1 | 10.8 | 11.2 | 21.8 | 17.2 | 5.6 | · | ·
O=[N+]([O-])c1ccc(Sc2nc3ccccc3o2)c([N+](=O)[O-])c1 | -42.3 | 68.0* | 57.6* | 96.9* | 23.0 | 91.9* | 74.2* | 105.8*
O=C(CCCn1c(=O)c2cccn2c2cccnc21)N1CCN(c2ccccc2F)CC1 | -5.4 | -6.1 | -21.2 | 13.9 | 11.0 | 8.9 | · | ·
CC(/C=C1\SC(=O)N(CCCC(=O)O)C1=O)=C\c1ccccc1 | 4.9 | 17.0 | 104.2* | 80.3* | 87.0* | 91.1* | 98.8* | 101.0*
O=C(/C=C/c1ccccc1)CC(O)(c1ccccc1)C(F)(F)F (configuration not stated) | -57.5* | 52.8* | 88.5* | 104.7* | 63.5* | 72.6* | 44.5* | 104.3*
COc1ccc(C=NNC(=S)Nc2ccc(F)cc2)cc1OC | 1.2 | -16.6 | 46.1 | 7.2 | 77.8* | 48.2* | 5.7 | 37.6
CC12CCC(C(=O)Nc3ccc4c(c3)OCCO4)(OC1=O)C2(C)C (configuration not stated) | 2.8 | -12.6 | 83.5* | 12.3 | 70.3* | 42.1* | 31.6 | 50.3*
C[C@H]1Cn2cnc(C(=O)NCC(=O)OC(C)(C)C)c2C(=O)N1 | 2.8 | -0.9 | 5.8 | -3.0 | 1.1 | -6.5 | · | ·
COc1ccc(OCC(=O)NCc2nc(-c3ccccc3)no2)cc1 | 9.2 | -18.1 | 9.5 | 5.7 | -6.8 | 8.9 | · | ·
Cc1ccc(CS(=O)(=O)c2ncc(Cl)c(C(=O)Nc3nnc(C(C)C)s3)n2)cc1 | -86.1* | 85.3* | 99.8* | 109.7* | 60.4* | 76.4* | 88.1* | 106.4*
OC(c1ccc(F)c(F)c1)c1nc(-c2cnc3ccccc3c2)cs1 (configuration not stated) | -4.1 | 2.9 | -3.6 | -161.3 | -20.2 | -265.1 | · | ·
Cc1ccn2c(NC3CCCC3)c(-c3ccncc3)nc2c1 | -3.6 | -3.2 | -0.7 | 19.5 | -4.2 | 9.4 | · | ·
CCN(CC)S(=O)(=O)c1cccc(-c2nc3n(n2)Cc2ccccc2-3)c1 | -4.8 | -26.2 | 3.2 | -116.0 | -50.1 | -170.7 | · | ·
CC(C)(C)[C@H](N)C(=O)N[C@H]1CCC2C3CC=C4C[C@@H](O)CC[C@]4(C)C3CC[C@@]21C (some centres not stated) | -68.1* | -28.1 | -220.9 | 96.0* | -6.3 | 93.7* | 7.2 | 104.7* | Mdm2-MdmX confirm=103.2*
COc1ccc(CS(=O)(=O)CC(C)(O)c2ccccc2)cc1 (configuration not stated) | 2.8 | -17.9 | 7.6 | 13.4 | 9.9 | 21.4 | · | ·
CCCCn1nnnc1C(c1cccs1)N1CCN(C/C=C/c2ccccc2)CC1 (configuration not stated) | -5.3 | -2.6 | 2.1 | 3.0 | 1.2 | -14.4 | · | ·
COC(=O)c1c(C(=O)OC)c(-c2cccc(F)c2)n2c1CS(=O)(=O)C2 | -3.1 | 9.0 | 21.5 | 13.2 | -9.7 | -6.4 | · | ·
CCC(=O)N1CCN(c2ccc(Cl)cc2NC(=O)c2ccc([N+](=O)[O-])o2)CC1 | -11.7 | 6.1 | 9.2 | 18.8 | -4.8 | -6.9 | · | ·
CCCn1c(C)cc(C(=O)COC(=O)c2ccc[nH]c2=O)c1C | -10.5 | -5.0 | 79.9* | -5.7 | 71.6* | 42.1* | 35.7 | 14.1
N=c1n(CC(=O)c2ccc(Br)s2)c2ccccc2n1Cc1ccccc1 | -34.3 | 1.6 | -8.9 | 100.6* | 16.2 | 66.9* | 2.5 | 106.2* | Mdm2-MdmX confirm=101.9*
COc1ccc([C@H]2C[C@H](O)[C@@H](n3cc(-c4ccc(F)cc4)nn3)CN2Cc2cccs2)cc1 | -27.0 | 39.0 | 41.8 | 68.8* | 38.2 | 77.0* | 30.3 | 104.2*
Cc1cc(F)ccc1S(=O)(=O)Nc1ccccc1C(=O)Nc1ccccc1-c1nc2ccccc2[nH]1 | -59.3* | 74.0* | 102.5* | 95.7* | 69.7* | 3.5 | · | · | Mdm2-MdmX confirm=97.2*
SMILES | KKLEB tox | CF NFkB inh | TWEAK Fn14 block | Peg3 promoter | TROY NFkB inh | HIF-2a block | HIF-2a conf | HIF-1a counter | others
COc1ccc(N2CCN(C(=O)Cc3csc(NC(=O)Nc4ccccc4OC)n3)CC2)cc1 | -17.4 | 14.2 | 28.2 | 38.0 | 16.8 | 18.2 | · | ·
O=[N+]([O-])c1ccc(Oc2cccc3cccnc23)c([N+](=O)[O-])c1 | -0.1 | -19.5 | 20.3 | -4.8 | -31.2 | 41.2* | 13.8 | -7.6
O=C(COC(=O)c1cc(S(=O)(=O)N2CCOCC2)ccc1O)Nc1ccc2c(c1)OCO2 | 10.4 | 4.3 | -22.2 | -5.7 | -13.7 | 4.7 | · | ·
CCOC(=O)C1CCN(C(=O)CCc2c(C)nc3c(-c4ccc(F)cc4)c(C)nn3c2C)CC1 | -17.7 | 19.5 | 6.6 | 25.9 | 7.7 | 27.8 | · | ·
Cc1ccc[n+](CC(=O)Nc2cc(C(F)(F)F)ccc2Cl)c1 | -1.0 | -0.9 | 3.4 | -5.4 | 14.2 | 13.2 | · | ·
COc1ccccc1C(=O)NCCC(=O)NCCC12CC3CC(CC(C3)C1)C2 | -6.2 | -0.8 | -9.1 | 12.5 | 6.6 | 7.1 | · | ·
O=C(c1cccc(C(F)(F)F)c1)N1CCC(=O)N(C(CO)Cc2ccccc2)CC1 (configuration not stated) | -9.9 | -7.4 | 0.9 | 4.7 | 3.9 | 5.5 | · | ·
Cc1ccc(C#N)c(SCc2nnc(-c3ccc(Cl)cc3)o2)n1 | -39.6 | -5.8 | 97.6* | 46.0 | 87.0* | 45.8* | 59.3* | 80.2*
O=C(CN(C(=O)CCC(=O)Nc1nccs1)c1cccc(F)c1)NCc1ccccc1 | 3.9 | -15.7 | -16.8 | 12.1 | -17.3 | 9.1 | · | ·
C#CCN(C[C@@H]1[C@@H](OC(=O)NCCCCCC)[C@@H](OC(=O)NCCCCCC)Cn2c(=O)ccc(=O)n21)S(=O)(=O)c1ccc(C)cc1 | -88.7* | 87.1* | 106.5* | 97.5* | 88.0* | 95.1* | 90.6* | 106.9*
COC(=O)c1cc(=O)n(CCc2ccc(OC)c(OC)c2)c(=Nc2ccc(F)c(Cl)c2)s1 | -8.1 | 26.9 | 59.8* | 99.0* | 8.9 | 74.9* | 22.9 | 96.3*

Source: PubChem
